The text below walks through data of PubChem BioAssay (NCATS).

Assay [1] is described as follows: AP1 Signaling Pathway (AID 357).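 Note: ME-180 reporter cells stimulated with EGF at its EC50 level; % is set by controls: 0 for no effect and ±100 for the full control effect.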 The settings on record: ME-180 AP-1-bla reporter, EGF-induced, beta-lactamase ratio, 5 h; at 17.2 µM (top of the series) unless noted. A digest of the protocol:
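In this screen, ME-180 cells in Opti-MEM with 0.5% dialyzed FBS received EC50 EGF and compound titrations for 5 h. AP-1 reporter beta-lactamase was detected via CCF4 ratio, giving AC50 for positive and negative modulators.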

The nature of assay [2]: NFAT Signaling Pathway (AID 444).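 Note: carbachol stimulus at about its EC50 of 1 µM final; % is set by controls: 0 for no effect and ±100 for the full control effect.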 Particulars: Jurkat NFAT-bla M1, carbachol, beta-lactamase ratio, 5 h; at 17.2 µM (top of the series) unless noted. A digest of the protocol:
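Read-out: CCF4 FRET ratio (460 nm/530 nm) after 1 h RT dye loading, used for %activity and AC50 from titration series. Cells: Jurkat NFAT-β-lactamase/M1 line, treated with compound plus 1 uM carbachol for 5 h, 37 °C.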

A short description of assay [3]: Stat Signaling Pathway (AID 446).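 Note: ME-180 cervical cancer cells given 40 pM IL-6 alongside compound; SIE-controlled beta-lactamase reporter measured as 460/530 nm FRET emission ratio; % is set by controls: 0 for no effect and ±100 for the full control effect.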 The settings on record: ME-180 (cervical carcinoma) SIE beta-lactamase reporter, IL-6 stimulated, 5 h; at 17.2 µM (top of the series) unless noted. In short, it runs like this: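 Overnight-plated ME-180 cells bearing a STAT Inducible Element beta-lactamase reporter; 5 h co-exposure to compound and 40 pM IL-6; values normalized to 300 pM IL-6 and 125 nM JAK inhibitor controls.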

For assay [4], the target named is Glucocorticoid receptor (Homo sapiens) (UniProt P04150). As to the kind of experiment: GR-GFP Redistribution (AID 450;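 active = compounds whose dose series gives a full or clear partial fitted curve of increased nuclear translocation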; note: potency is the fitted concentration of half-maximal effect).
Sequence of Glucocorticoid receptor (Homo sapiens) (P04150 whole entry, looked up): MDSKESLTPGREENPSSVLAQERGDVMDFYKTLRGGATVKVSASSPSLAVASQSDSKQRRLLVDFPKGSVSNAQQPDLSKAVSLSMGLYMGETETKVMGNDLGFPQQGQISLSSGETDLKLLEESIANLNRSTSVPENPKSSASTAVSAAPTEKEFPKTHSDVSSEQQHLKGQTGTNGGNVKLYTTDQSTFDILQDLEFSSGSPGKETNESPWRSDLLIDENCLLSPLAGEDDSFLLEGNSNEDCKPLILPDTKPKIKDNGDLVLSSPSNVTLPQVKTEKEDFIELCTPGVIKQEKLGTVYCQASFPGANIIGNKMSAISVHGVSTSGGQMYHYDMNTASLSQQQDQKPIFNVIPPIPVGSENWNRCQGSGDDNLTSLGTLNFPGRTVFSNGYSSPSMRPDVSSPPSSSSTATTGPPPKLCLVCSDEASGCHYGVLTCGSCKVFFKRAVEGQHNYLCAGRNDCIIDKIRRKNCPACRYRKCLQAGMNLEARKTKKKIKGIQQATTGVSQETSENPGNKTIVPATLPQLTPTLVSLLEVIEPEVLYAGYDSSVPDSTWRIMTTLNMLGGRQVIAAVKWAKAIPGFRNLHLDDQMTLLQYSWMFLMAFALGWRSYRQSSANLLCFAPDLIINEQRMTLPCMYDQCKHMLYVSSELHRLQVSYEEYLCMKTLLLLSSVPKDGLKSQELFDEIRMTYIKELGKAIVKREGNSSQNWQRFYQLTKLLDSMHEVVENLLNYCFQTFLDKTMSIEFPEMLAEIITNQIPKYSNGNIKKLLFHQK

Values without a mark were called inactive. Results filed as inconclusive are left out. Activity calls are given as the source filed them. Unless noted, calls come from the whole dose curve; as a rule, active = well fitted curve in either direction with a large enough effect (not every such curve was filed as active); inconclusive = small, poorly fitted or top-dose-only effect, or another doubt; inactive = flat fitted curve, though single readings scatter.

Take `Cc1cc(C)n(CC(=O)n2nc(C)cc2C)n1`: the activity change, negative = inhibition in assay [1] is 11.3%; in assay [2] it was -8.81%. Further, the activity, negative = inhibition in assay [3] was 8.01%. Also, the Potency in assay [4] is > 20.6 µM.

Regarding `CCCCc1nc(N2CCOCC2)c(C#N)c2c1CCCC2`, the activity change, negative = inhibition in assay [1] is -10.8%; in assay [2] it was -27.2%. Besides, the activity, negative = inhibition in assay [3] was -8.28%. For the same compound, the Potency in assay [4] is > 20.6 µM.

With `C=CCNc1nc(C2(C)CC3(CC(C)(C)OC3=O)C(=O)O2)cs1` (stereo not drawn), the results for the activity change, negative = inhibition in assay [1] and in assay [2] were -3.51% and -7.31%, respectively. Besides, the activity, negative = inhibition in assay [3] was -18.1%. Also, the Potency in assay [4] is > 20.6 µM.

As to `COc1ccc(C2Nc3ccccc3C(=O)N2Cc2ccco2)cc1CN1C(=O)c2ccccc2C1=O` (stereo not drawn), the results for the activity change, negative = inhibition in assay [1] and in assay [2] were -19.7% and -14.1%, respectively. Moreover, the activity, negative = inhibition in assay [3] was -19.4%. Moreover, the Potency in assay [4] was > 20.6 µM.

As to `COc1ccc2[nH]c(C)c(C(=O)CN3CCN(C(=O)c4ccco4)CC3)c2c1`, the activity change, negative = inhibition in assay [1] is -11.2%; in assay [2] it was -1.42%. Also, in assay [3], the activity, negative = inhibition is -3.32%. In addition, the Potency in assay [4] was > 20.6 µM.

`O=c1[nH]nc2n1CCCCC2`: the activity change, negative = inhibition in assay [1] was 13.2%; in assay [2], 9.36%. Also, the activity, negative = inhibition in assay [3] is 7.42%. Moreover, in assay [4], the Potency is > 20.6 µM.

On to `Cn1c(N2CCN(c3ccccn3)CC2)nc2c1c(=O)n(Cc1ccccc1Cl)c(=O)n2C`, for which the activity change, negative = inhibition was 4.27% in assay [1] and 8.29% in assay [2]. The activity, negative = inhibition in assay [3] was -8.44%. Also, the Potency in assay [4] is > 20.6 µM.

In the case of `CCCCCCn1c(C(C)O)nc2ccccc21` (stereo not drawn), the activity change, negative = inhibition in assay [1] is 0.304%; in assay [2], 5.62%. For the same compound, the activity, negative = inhibition in assay [3] is -3.73%. For the same compound, the Potency in assay [4] is > 20.6 µM.

As for `CCCCCOC(=O)Cc1c(C)nc(-c2ccccc2)[nH]c1=O`, the figures for the activity change, negative = inhibition in assay [1] and in assay [2] were -3.29% and 8.16%, respectively. Also, the activity, negative = inhibition in assay [3] was 4.57%. In addition, the Potency in assay [4] was > 20.6 µM.

On to `Cc1nc(NCCCO)c(C#N)c2c1COC(C)(C)C2`, for which the activity change, negative = inhibition in assay [1] was -14.2%; in assay [2], 1.02%. Moreover, the activity, negative = inhibition in assay [3] was 1.39%. For the same compound, the Potency in assay [4] was > 20.6 µM.

Turning to `COc1ccccc1C1/C(=C(\O)c2ccc3c(c2)OCCO3)C(=O)C(=O)N1CCCN(C)C` (stereo not drawn), the activity change, negative = inhibition in assay [1] was 8.19%; in assay [2] it was -5.11%. Moreover, in assay [3], the activity, negative = inhibition is 4.48%. Also, the Potency in assay [4] was > 20.6 µM.

Take `O=C1CCC(=O)N1c1nc2nc(-c3ccccc3)cc(-c3ccccc3)n2n1`: the activity change, negative = inhibition in assay [1] was -12.9%; in assay [2], 6.64%. The activity, negative = inhibition in assay [3] was -1.33%. Besides, in assay [4], the Potency is > 20.6 µM.

Turning to `Cc1[nH]c(=O)[nH]c(=O)c1S(=O)(=O)N1CCCC1`, the activity change, negative = inhibition in assay [1] was 11.7%; in assay [2] it was -7.3%. For the same compound, in assay [3], the activity, negative = inhibition is 12%. Further, in assay [4], the Potency was > 20.6 µM.

`CCOC(=O)N1CCN(C(=O)c2cn(CC)c3cc(N4CCN(C)CC4)c(F)cc3c2=O)CC1`: the activity change, negative = inhibition in assay [1] is 8.43%; in assay [2] it was 7.68%. Further, the activity, negative = inhibition in assay [3] is 0.507%. Moreover, the Potency in assay [4] is > 20.6 µM.

As for `c1ccc2c(c1)[nH]c1c(N3CCN(C4CCCCC4)CC3)ncnc12`, the results for the activity change, negative = inhibition in assay [1] and in assay [2] were 2.02% and -22.7%, respectively. Also, the activity, negative = inhibition in assay [3] was 0.857%. For the same compound, the Potency in assay [4] was > 20.6 µM.

In the case of `CSc1nc2sc3c(c2c2nnnn12)CCC3`, the activity change, negative = inhibition in assay [1] was -5.46%; in assay [2], -14.8%. Moreover, in assay [3], the activity, negative = inhibition was 9.44%. The Potency in assay [4] was > 20.6 µM.

For `Cc1c(NS(=O)(=O)c2cccc3nsnc23)c(=O)n(-c2ccccc2)n1C`, the activity change, negative = inhibition was 16.3% in assay [1] and -7.17% in assay [2]. Besides, the activity, negative = inhibition in assay [3] is 0.737%. Moreover, the Potency in assay [4] was > 20.6 µM.

In the case of `O=C(NCc1ccccc1)c1ccc(=O)[nH]n1`, the activity change, negative = inhibition in assay [1] was 2.35%; in assay [2], -2.12%. In assay [3], the activity, negative = inhibition was 5.54%. Further, the Potency in assay [4] was > 20.6 µM.

Take `CCc1cccc(CC)c1N(COC)C(=O)Cn1nnc2ccccc21`: the figures for the activity change, negative = inhibition in assay [1] and in assay [2] were -10.2% and 10%, respectively. For the same compound, the activity, negative = inhibition in assay [3] is -3.83%. For the same compound, in assay [4], the Potency is > 20.6 µM.

As to `COc1ccc(N2CCN(c3nc4c(c(=O)[nH]c(=O)n4C)n3CCCc3ccccc3)CC2)cc1`, the activity change, negative = inhibition in assay [1] was 22%; in assay [2], -12.3%. Also, the activity, negative = inhibition in assay [3] was -11%. In addition, the Potency in assay [4] is > 20.6 µM.

For `CC(C)CN1C(=O)NC(NC(=O)c2cccnc2)(C(F)(F)F)C1=O` (stereo not drawn), the activity change, negative = inhibition in assay [1] was -6.13%; in assay [2], 3.51%. Besides, in assay [3], the activity, negative = inhibition was -1.02%. Also, the Potency in assay [4] is > 20.6 µM.

As to `Cc1nn(C)cc1CNC(=O)c1ccc(Br)o1`, the results for the activity change, negative = inhibition in assay [1] and in assay [2] were 5.3% and -0.512%, respectively. The activity, negative = inhibition in assay [3] was 6.82%. Moreover, the Potency in assay [4] is > 20.6 µM.

`Cc1cc(=O)oc2cc(OCCSCCN3CCOCC3)ccc12`: the activity change, negative = inhibition was -6.35% in assay [1] and 3.73% in assay [2]. Besides, in assay [3], the activity, negative = inhibition is -0.537%. The Potency in assay [4] was > 20.6 µM.

Consider `CCCCOc1ccccc1C(=O)NCCCC(=O)O`, for which the activity change, negative = inhibition in assay [1] was -11.8%; in assay [2] it was -5.11%. Besides, the activity, negative = inhibition in assay [3] is 8.07%. For the same compound, the Potency in assay [4] is > 20.6 µM.

Take `CC(=O)C1=C(NC(=O)c2ccccc2F)C[C@@H]2[C@H]1C2(C)C`: the activity change, negative = inhibition was -3.24% in assay [1] and -24.2% in assay [2]. For the same compound, the activity, negative = inhibition in assay [3] was 18.8%. Besides, in assay [4], the Potency is > 20.6 µM.

On to `Cc1cccc(N)c1SC1CCCCC1O` (stereo not drawn), for which the activity change, negative = inhibition was -3.66% in assay [1] and -1.33% in assay [2]. Further, in assay [3], the activity, negative = inhibition was 2.62%. In assay [4], the Potency was > 20.6 µM.

Take `Cc1cc(SCCC(=O)O)nc2ccccc12`: the activity change, negative = inhibition in assay [1] was 0.423%; in assay [2], -5.26%. For the same compound, in assay [3], the activity, negative = inhibition was 6.44%. In addition, the Potency in assay [4] is > 20.6 µM.

`CC1(C(=O)CSc2nc3ccccc3[nH]2)CCC(=O)O1` (stereo not drawn): the activity change, negative = inhibition in assay [1] was 4.25%; in assay [2] it was 3.87%. For the same compound, in assay [3], the activity, negative = inhibition is -2.98%. Also, in assay [4], the Potency is > 20.6 µM.

For `Cn1c(=O)oc2cc(C(=O)c3ccccc3)ccc21`, the activity change, negative = inhibition in assay [1] is -10.8%; in assay [2], -9.48%. For the same compound, the activity, negative = inhibition in assay [3] is 0.21%. In addition, in assay [4], the Potency is > 20.6 µM.

For the compound `COCCOC(=O)c1c(C)nc(SCC(=O)Nc2ccc(C)cc2)c(C#N)c1-c1ccco1`, the figures for the activity change, negative = inhibition in assay [1] and in assay [2] were -27.8% and -11.8%, respectively. The activity, negative = inhibition in assay [3] is -18.9%. The Potency in assay [4] was > 20.6 µM.

Turning to `O=C(O)CCc1nn2cc(-c3ccccc3)nc2[nH]c1=O`, the values for the activity change, negative = inhibition in assay [1] and in assay [2] were 6.39% and -22.2%, respectively. Besides, the activity, negative = inhibition in assay [3] is 10.5%. The Potency in assay [4] is > 20.6 µM.

On to `O=C1CC(C(=O)O)c2ccccc2N1` (stereo not drawn), for which the activity change, negative = inhibition in assay [1] is 2.72%; in assay [2] it was -1.33%. Further, the activity, negative = inhibition in assay [3] is 6.42%. Moreover, the Potency in assay [4] is > 20.6 µM.

Consider `Cc1ccc(C2CC(C(F)(F)F)n3ncc(C(N)=O)c3N2)cc1` (stereo not drawn), for which the activity change, negative = inhibition was -3.17% in assay [1] and 2.37% in assay [2]. The activity, negative = inhibition in assay [3] is 5.84%. Moreover, in assay [4], the Potency was > 20.6 µM.

On to `CC(=O)c1ccc(C#CC(C)(C)O)s1`, for which the values for the activity change, negative = inhibition in assay [1] and in assay [2] were 6.06% and -7.12%, respectively. Moreover, the activity, negative = inhibition in assay [3] is 2.81%. For the same compound, the Potency in assay [4] was > 20.6 µM.

Consider `CN(C)CCCOC(=O)C1c2ccccc2Oc2ccccc21`, for which the activity change, negative = inhibition in assay [1] is 9.34%; in assay [2], -63.3% (active). The activity, negative = inhibition in assay [3] is -0.433%. Besides, in assay [4], the Potency is > 20.6 µM.

Take `Cc1nnc2n(C3CCCCC3)c(=O)c3c4c(sc3n12)COC(C)(C)C4`: the activity change, negative = inhibition in assay [1] was 4.48%; in assay [2], 5.64%. Besides, the activity, negative = inhibition in assay [3] is 0.172%. For the same compound, the Potency in assay [4] was > 20.6 µM.

Turning to `CCOC(=O)c1cnn2c1[nH]c(=O)c1ccccc12`, the activity change, negative = inhibition in assay [1] is -8.34%; in assay [2], 9.32%. Also, the activity, negative = inhibition in assay [3] is 9.94%. In assay [4], the Potency was > 20.6 µM.
